# Assay outcomes from PubChem BioAssay.
# D2 ag-1: activates the human D2 dopamine receptor; HEK293 T-REx D2 cells, calcium flux agonist mode; activation, % at 2 µM; hit rate 0.53% among 340,000; AID 485358;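 active means activation over 3 SD above normal in the single-dose calcium agonist read, cut at about 30% in these data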; further: 0% is about no effect
# Target sequence (P14416 whole entry, looked up): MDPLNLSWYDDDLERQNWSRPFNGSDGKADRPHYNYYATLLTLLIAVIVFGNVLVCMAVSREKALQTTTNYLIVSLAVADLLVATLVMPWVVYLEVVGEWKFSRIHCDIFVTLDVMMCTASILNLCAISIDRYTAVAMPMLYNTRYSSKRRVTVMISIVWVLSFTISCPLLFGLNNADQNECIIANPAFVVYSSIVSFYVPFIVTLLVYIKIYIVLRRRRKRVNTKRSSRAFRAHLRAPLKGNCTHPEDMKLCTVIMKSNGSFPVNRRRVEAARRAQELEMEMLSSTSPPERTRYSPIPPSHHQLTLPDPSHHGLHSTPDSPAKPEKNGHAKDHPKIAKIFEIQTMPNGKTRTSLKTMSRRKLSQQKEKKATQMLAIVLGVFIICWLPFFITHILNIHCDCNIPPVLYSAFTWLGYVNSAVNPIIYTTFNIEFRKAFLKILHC
#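 In this primary screen, compounds producing a positive calcium signal within 180 s of addition to tetracycline-induced, force-coupled HEK293 Trex D2 cells are flagged; cells are dye-loaded with a no-wash calcium kit beforehand.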
# D2 ag-2: human D2 receptor agonism in beta-arrestin assay; P14416; DiscoveRx PathHunter D2 beta-arrestin, luminescence, 90 min; 100% = 57 uM dopamine signal; activation, % (no concentration beside the values); hit rate 0.084% among 360,000; AID 624465; in the data active means activation above about 40%; inconclusive means between about 15% and that limit
#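 DiscoveRx PathHunter D2 beta-arrestin cells (2,100/well) attached overnight, then compound-stimulated 90 min at 37 C in HBSS/10 mM HEPES/0.1% Tween-20 buffer; beta-galactosidase complementation read by luminescence after 1 h at ambient temperature. Dopamine 57 uM final (EC100) as control.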
# D2 antag: D2 dopamine receptor (human) antagonism | HEK293 TREx D2 cells, calcium flux, dopamine EC80 | hit rate 2% among 340,000 | inhibition, % at 10 µM; in the data active means inhibition above about 30%; inactive means below that, where a call was filed; further: 0% is about no effect
#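 Read-out: kinetic calcium fluorescence (1 cycle/s) in inducible HEK293 T-REx D2 cells after an EC80 dopamine addition that followed 180 s compound preincubation. Loss of the dopamine response indicates antagonism.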
# D2 PAM-1: positive allosteric modulators of human D2 dopamine receptor. AID 485347. HEK293 T-REx D2, calcium flux, EC20 dopamine potentiation. hit rate 0.34% among 340,000. P14416. potentiation, % at 10 µM;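 active means potentiation over 3 SD above the plate norm, cut at about 30% in these data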; further: 0% is about no effect
#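 Calcium flux readout, no-wash dye, 1 read/s. Inducible HEK293 Trex D2 line, overnight 30 C. Compound alone 180 s (agonist flags), then EC20 dopamine, another 180 s to score potentiation.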
# D2 PAM-2: positive allosteric modulators of human D2 dopamine receptor; DiscoveRx D2 beta-arrestin cells, luminescence, 90 min; 100% = 57 uM dopamine signal; AID 624464; potentiation, % (test concentration not listed); hit rate 0.23% among 360,000; P14416; in the data active means potentiation above about 50%; inconclusive means mostly about 30% to 49%
#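 PathHunter D2 cells, attached overnight at 37 deg C, received compound in DMSO plus dopamine at EC20 (50 nM final) for 90 min at 37 deg C. Beta-arrestin recruitment was read as luminescence after 1 h with detection reagent at ambient temperature.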
# D3 ag: D3 receptor agonism confirmed, beta-arrestin readout. shares compounds with D2 ag-1. DiscoveRx D3 beta-arrestin cells, luminescence, 90 min. Potency, µM (titrated, usually from 76.9 µM), inactives show at the highest dose activation, most hits filed as activators. hit rate 4% among 2,300. AID 720506;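 further: potency means the concentration at half of the fitted maximal effect; 100% = dopamine control response; nearly all actives have a fitted effect of over 70% in size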
# D2 ag-3: activates human D2 dopamine receptor in D3 counterscreen; Potency, µM (titrated, usually from 76.9 µM), without a hit: at the highest dose activation, usual class: activators; DiscoveRx PathHunter D2 beta-arrestin, luminescence, 90 min; response scale: percent relative to full dopamine signal; shares compounds with D2 ag-1; AID 720507; hit rate 5.9% among 2,300; further: potency means the concentration at half of the fitted maximal effect; % of control where 0% means no effect; nearly all actives have a fitted effect of over 70% in size
# * marks the source's active call; other numbers are inactive results; ? = inconclusive; / = no result shown; ! = repeats disagree. Rows were chosen to be rich in hits. Some 2.4% of all compounds tested hit in one or more screens of this group. Unless noted, the call rests on the fitted dose curve; in most records, active means well fitted activation curve with a large enough effect; inconclusive means small, poorly fitted or top-dose-only effect; inactive means flat fitted curve, though single readings scatter.
SMILES,D2 ag-1,D2 ag-2,D2 antag,D2 PAM-1,D2 PAM-2,D3 ag,D2 ag-3
CCn1c(CN2CCCCC2)nc2cc(NC(=O)COc3ccc([N+](=O)[O-])cc3)ccc21,26,/,/,-39,/,/,/
O=C(Nc1cccc(F)c1)c1ccccc1,0,-2,-11,-1,-8,/,/
COC(=O)c1c(NC(C)=O)sc2c1CCN(Cc1ccccc1)C2,38*,0,-24,-21,-9,7%,12%
CCCN(CC1CC1)C(=O)COC(=O)c1oc2c(F)cccc2c1C,43*,?,41*,-18,15,25%,?
CCCN(CCC)CCCNS(=O)(=O)c1cc(Br)cc2c1N(C(C)=O)CC2,59*,7,26,-16,-33,23%,21%
CCN1CCc2c(sc(NC(=S)NC(=O)c3ccco3)c2C(N)=O)C1,30*,-10,-21,-5,-19,8%,-5%
O=C(NCc1cccc(C(F)(F)F)c1)C1CCCN(c2ncccn2)C1 (stereo not given),67*,-3,3,-33,-7,-9%,-5%
N/C(=N/OC(=O)c1cccc([N+](=O)[O-])c1)c1cccc([N+](=O)[O-])c1,0,?,-12,4,?,/,/
NC(=O)c1ccc(SCC(=O)OCC(=O)NC2CCCCCCC2)c([N+](=O)[O-])c1,0,10,10,4,0,14%,0%
OC(COc1ccc2ccccc2c1)CN1CCN(c2ccc(F)cc2)CC1 (stereo not given),53*,1,20,-27,4,?,30%
COc1cccc2cc(C(=O)NCc3ccccc3)c(=N)oc12,-1,-6,5,-3,0,/,/
OCCCNc1ncnc2sc3c(c12)CCN(Cc1ccccc1)C3,0,-5,-12,-6,-4,/,/
O=C(Nc1ccnn1C1CCN(CCCC2CCCC2)CC1)c1ccccc1Cl,5,-3,-26,-16,-21,/,/
CN1CCC2(CC1)C1CN(C)CC=C1C(C#N)=C(N)C2(C#N)C#N (stereo not given),46*!,14,30,-17,3,29%,?
Cc1cccc(N2CCN(C(=O)c3cnn(-c4cccc(Cl)c4C)c3C3CCNCC3)CC2)c1C,/,/,/,0,/,/,/
COc1ccc(Cc2nnc(Nc3ccc(Cl)cc3)[nH]c2=O)cc1,-1,4,-4,-1,0,/,/
CC(=O)c1ccc(N2CCN(C(=O)c3cc(S(=O)(=O)N4CCCCCC4)cn3C)CC2)cc1,0,/,/,11,/,/,/
Cc1ccc(Cc2c(C)nc3nc(SCC(=O)NC4CCC(C)CC4)nn3c2C)cc1 (stereo not given),-2,/,/,5,/,/,/
COc1cc(OC)cc(-c2nnc(SCC(=O)N3CCC(C)CC3)o2)c1,-2,/,/,3,/,/,/
CC[n+]1c(-c2ccccc2)csc1Nc1c(C)n(C)n(-c2ccccc2)c1=O,50*,1,-6,-21,-2,-8%,2%
CC(Oc1cc2oc(=O)cc(-c3ccccc3)c2cc1Cl)C(=O)NCC1CCC(C(=O)O)CC1 (stereo not given),43*,2,43*,-17,-13,4%,1%
COc1ccc(CN=Cc2[nH]c3ccc(Br)c(Cl)c3c2O)cc1,51*,5,43*,-14,-2,29%,28%
COc1ccc(CCC(=O)OCC(=O)N2CCN(S(=O)(=O)c3ccc(C)cc3C)CC2)cc1,0,-7,16,6,-35,2%,-1%
COc1ccc(/C=C/C(=O)N2CCN(c3ccccn3)CC2)cc1OC,16,3,-11,3,-2,13%,7%
CCOC(=O)c1c(NC(=O)C(C)Sc2cccc[n+]2[O-])sc2c1CCN(Cc1ccccc1)C2 (stereo not given),42*,-5,-6,14,-16,-3%,-7%
COC(=O)c1[nH]c2ccccc2c1NC(=O)C(C)N1CCN(C(=O)c2ccco2)CC1 (stereo not given),47*,?,6,-12,-19,?,17%
